Reference: paper PMC4336329 (PLoS ONE, 2015)
About 14,000 (4.5%) of roughly 310,000 compounds showed an effect of 50% or more. Effects have a minus sign here. Shown is part of a subset that was picked to be rich in strong results.

The compounds below were run against human ether-à-go-go-related gene (hERG) potassium channel (human, UniProt Q12809) (assay: primary screen, population patch clamp on CHO cells stably expressing hERG; higher = less effect of the substance).
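Further: peak tail current of the secondary pulse compared with the same well before compound.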

Chain of human ether-à-go-go-related gene (hERG) potassium channel (Q12809 whole entry, looked up): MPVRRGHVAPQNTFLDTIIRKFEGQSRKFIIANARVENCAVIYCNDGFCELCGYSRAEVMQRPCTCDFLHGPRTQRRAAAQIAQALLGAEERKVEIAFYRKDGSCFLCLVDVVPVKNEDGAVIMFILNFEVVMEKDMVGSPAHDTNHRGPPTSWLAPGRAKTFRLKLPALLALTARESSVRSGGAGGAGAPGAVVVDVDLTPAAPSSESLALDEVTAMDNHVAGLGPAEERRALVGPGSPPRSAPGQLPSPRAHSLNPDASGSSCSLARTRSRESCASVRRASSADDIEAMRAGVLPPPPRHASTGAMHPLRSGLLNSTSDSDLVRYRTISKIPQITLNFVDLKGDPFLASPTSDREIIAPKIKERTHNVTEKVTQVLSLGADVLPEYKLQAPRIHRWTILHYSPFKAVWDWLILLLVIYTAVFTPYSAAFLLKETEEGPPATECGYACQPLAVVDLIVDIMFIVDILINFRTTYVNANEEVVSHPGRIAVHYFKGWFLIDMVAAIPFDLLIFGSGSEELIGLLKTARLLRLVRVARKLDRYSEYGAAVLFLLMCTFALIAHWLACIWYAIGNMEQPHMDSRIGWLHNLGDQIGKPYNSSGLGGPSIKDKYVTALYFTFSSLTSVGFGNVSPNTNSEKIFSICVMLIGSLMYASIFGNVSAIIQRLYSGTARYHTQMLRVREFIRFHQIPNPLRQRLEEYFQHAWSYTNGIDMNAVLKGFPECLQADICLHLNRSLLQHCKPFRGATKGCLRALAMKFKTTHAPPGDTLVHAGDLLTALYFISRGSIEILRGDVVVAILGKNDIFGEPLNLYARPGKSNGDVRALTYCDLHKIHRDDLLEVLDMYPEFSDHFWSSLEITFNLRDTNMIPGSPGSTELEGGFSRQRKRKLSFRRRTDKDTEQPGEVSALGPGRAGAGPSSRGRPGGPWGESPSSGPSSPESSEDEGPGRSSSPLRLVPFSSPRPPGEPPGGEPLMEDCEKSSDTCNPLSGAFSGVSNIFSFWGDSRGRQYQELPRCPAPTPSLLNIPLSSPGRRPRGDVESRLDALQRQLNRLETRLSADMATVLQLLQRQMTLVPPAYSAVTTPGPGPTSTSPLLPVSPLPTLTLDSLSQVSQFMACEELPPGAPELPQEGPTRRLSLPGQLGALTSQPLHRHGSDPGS

| SMILES | hERG current change (%, negative = inhibition) at 10uM |
| --- | --- |
| CCN1CCN(c2cc(C)nc(-c3ccccc3O)n2)CC1 | -58.9% |
| CCC(=O)OCc1c(C(F)(F)F)nn(C)c1Sc1ccc(F)cc1 | -8.79% |
| COc1cccc2c(C)cc(N3CCCCCC3)nc12 | -52.9% |
| CC(C)CC(=O)Nc1ccccc1Oc1ccccc1 | -2.96% |
| COc1ccc(OC)c(C2=NOC(C(=O)Nc3cccnc3)C2)c1 (centres unmarked) | -9.42% |
| NS(=O)(=O)c1ccc(Nc2ccc3nonc3c2[N+](=O)[O-])cc1 | 9.07% |
| O=C(COc1cccc2c1CCN(Cc1ccccc1F)C2=O)N1CCCCC1 | -43.4% |
| N#Cc1cc2c(N)c(C(=O)Nc3ccccc3)sc2nc1N | 8.83% |
| Cc1ccc(NC(=O)CN(C)C(=O)C(Sc2ccccc2)c2ccccc2)cc1 (centres unmarked) | 2.05% |
| O=C(Nc1cccc(S(=O)(=O)N2CCCC2)c1)c1ccc2ccccc2n1 | 20.9% |
| Cc1ccc(-n2c(O)c(C=NCCCn3ccnc3)c(=O)[nH]c2=O)cc1 | 19.6% |
| COc1cccc2cc(C(=O)NCc3ccc(Cl)cc3)c(=O)oc12 | 14.4% |
| O=C(c1cccc(F)c1)N1CCN(c2ccc([N+](=O)[O-])c(N3CCOCC3)c2)CC1 | -25% |
| COc1ccc(CNC(=O)CCOc2ccc(C(C)(C)C)cc2)cc1 | 8.47% |
| CC(C)C(NC(=O)c1ccccc1)C(=O)OCC(=O)N1CCN(c2ccccc2)CC1 (centres unmarked) | -2.47% |
| C/C(CC(=O)NC(C)(C)C)=N\NC(N)=S | 20% |
| CCOC(=O)N1CCN(C(=O)C2CCN(Cc3cccc(OCc4ccccc4)c3)CC2)CC1.O=C(O)C(=O)O | -58.4% |
| Cl.OCCN1CCN(CC(O)COc2ccc3c(c2)OCO3)CC1 (centres unmarked) | 12.7% |
| COc1cc(C(=O)OC2C[C@H]3CC[C@@H](C2)N3C)ccc1O (some centres unmarked) | -7% |
| CCN1CCN(CCC(=O)Nc2ccc(Br)c(C)c2)CC1.Cl | -30.8% |
| O=C(CN1CCN(c2ccccc2)CC1)NC(=O)NCc1ccco1 | 9.72% |
| CCOCCCNC(=O)c1cc2c(=O)n3cccc(C)c3nc2s1 | 12.6% |
| O=c1[nH]c(=O)n(C2CCCCCC2)c(O)c1C=NC1CCN(Cc2ccccc2)CC1 | -53.2% |
| COc1cc(C(=O)O)cc(Br)c1OC1CCCC1 | 20.6% |

| SMILES | hERG current change (%, negative = inhibition) at 10uM |
| --- | --- |
| Cc1[nH]c2ccccc2c1C(=O)CN1CC=C(c2ccccc2)CC1 | -52.4% |
| Cc1ccc([N+](=O)[O-])c(OCCN2CCNCC2)c1.O=C(O)C(=O)O | -14.6% |
| COCC(O)CSc1c([N+](=O)[O-])nc(C)n1Cc1ccc(OC)c([N+](=O)[O-])c1 (centres unmarked) | -2.82% |
| CCOc1ccc(N/C(SC)=C(/C#N)C(N)=O)cc1 | 4.98% |
| O=C(Cn1ncc2c(=O)oc3ccccc3c21)N1CCN(c2ccccn2)CC1 | -41% |
| Cc1cc(=O)oc2cc(OCC(=O)N3CCN(c4ccc(F)cc4)CC3)ccc12 | -53% |
| O=C(CCOc1ccccc1)N1CCN(S(=O)(=O)c2cccs2)CC1 | -9.15% |
| O=C(CSc1nnc(-c2cccnc2)n1-c1ccccc1)Nc1ccccn1 | -41% |
| CCN1CCN(c2nc(-c3ccccc3)nc3ccccc23)CC1 | -63% |
| O=C(NCCCn1ccnc1)c1ccco1 | -4.47% |
| CN1CCN(NC(=O)/C=C/c2cccc(Cl)c2)CC1 | -6.09% |
| COc1ccccc1N1CCN(Cc2ccc(C(=O)O)cc2)CC1 | 14.4% |
| O=C(c1ccc(COc2ccc3c(c2)CCC3)o1)N1CCN(c2ccccc2)CC1 | 15.5% |
| CCOCCCNC(=O)c1cc2c(=O)n3cccc(C)c3nc2n1C | 12.4% |
| Nn1c(SCC(=O)Nc2nccs2)nnc1C1CC1 | 6.89% |
| CCOC(=O)c1nsnc1NCCSC(=N)N.I | 3.69% |
| Cc1ccc(S(=O)(=O)N(C)C)cc1NC(=S)NNC(=O)C1CC1 | -54.6% |
| Cc1ccccc1N1CCN(C(=O)c2ccccc2NC(=O)c2ccccc2C(=O)O)CC1 | 6.78% |
| CCOc1ccc(-n2c(-c3ccc(OC)cc3)c[n+]3c2CCCCC3)cc1.[Br-] | -76% |
| CCN(CC(=O)Nc1ccccc1OC)C(=O)CSCc1ccc(C)cc1 | -2.36% |
| CSc1nc2ccc(NS(=O)(=O)c3ccc(CNC(C)=O)cc3)cc2s1 | -0.24% |
| Fc1ccc(CSc2ccc3nnc(-c4cccnc4)n3n2)cc1 | -71.5% |
| COc1ccccc1N1CCN(C(=O)c2cc(-c3ccc(F)cc3)on2)CC1 | 19.1% |
| CN(C)C(CNC(=O)CCc1c[nH]c2ccccc12)c1ccccc1 (centres unmarked) | -5.7% |

| SMILES | hERG current change (%, negative = inhibition) at 10uM |
| --- | --- |
| CCN(CC)C(=O)CSc1nnc(-c2ccncc2)n1N | 13.4% |
| Cc1ccc(C(=O)Nc2cccc(S(=O)(=O)N3CCCC3)c2)o1 | -9.98% |
| Cc1cccc(-c2ncc(CN3CCCC(CO)(Cc4ccccc4C)C3)cn2)c1 (centres unmarked) | -11.4% |
| Cc1cc(C)c(S(=O)(=O)N2CCN(C(=O)c3ccc(-n4cncn4)c([N+](=O)[O-])c3)CC2)c(C)c1 | -62.5% |
| O=[N+]([O-])c1ccc(NCCNS(=O)(=O)c2ccccc2)cc1 | -38.9% |
| CCCCN(C)C(=O)c1nc2ccccn2c1CN1CCN(c2cnccn2)CC1 | -12.4% |
| CCOC(=O)c1ccc(NC(=O)c2nc[nH]c2C(=O)N2CCN(c3ccccc3)CC2)cc1 | 3.29% |
| COc1cc(NC(=O)CSc2nnc3c(C)cc4c(C)ccc(C)c4n23)c(C(=O)O)cc1OC | 27.1% |
| O=C1NC(=O)C(=Cc2ccc3c(c2)OCO3)C(=O)N1 | 15.3% |
| Cc1cccc(C)c1NC(=O)C(NC=O)c1ccccc1 (centres unmarked) | -64.1% |
| CCN(CC)c1ccc(-c2sc(Nc3ccccc3)n[n+]2-c2ccc(F)cc2)cc1.[Cl-] | -71.6% |
| C=C(c1ccccc1O)n1ccnc1 | 27.8% |
| COc1ccc(-n2c(C)n[nH]c2=O)cc1OC | 10.7% |
| CC(NC(=O)CCn1nc(-c2ccc(Cl)cc2)ccc1=O)c1ccccc1 (centres unmarked) | -60.6% |
| COc1ccc(N2CCN(C(C)C(=O)N(C)Cc3ccccc3)CC2)cc1 (centres unmarked) | -17.3% |
| COC(=O)C(NC(=O)CSc1nc(N)cc(=O)[nH]1)c1ccccc1 (centres unmarked) | 18.3% |
| C=CCOc1ccccc1CNCCc1ccc(S(N)(=O)=O)cc1.Cl | -37.2% |
| CCCN(C(=O)CSc1nc2ccccc2n1CC)C1CCS(=O)(=O)C1 (centres unmarked) | 2.29% |
| C=CCNc1nc2c(c(=O)[nH]c(=O)n2C)n1CCCc1ccccc1 | -4.44% |
| CCC(C)(C)n1nnnc1C(C(C)C)N1CCSCC1 (centres unmarked) | -61.6% |
| Cc1cc(C(=O)CN2C(=O)NC3(CCCCC3)C2=O)c(C)n1-c1ccc2c(c1)OCO2 | -56.4% |
| COc1cc(CN2CCC(C(=O)NCCC(C)C)CC2)ccc1OCc1ccccc1.O=C(O)C(=O)O | -67.8% |
| O=C(Nc1c(C(=O)c2ccccc2)oc2ccccc12)c1cc(-c2ccccc2O)n[nH]1 | 9.34% |
| CNC(=O)N(O)C1N(/N=C/c2ccc(SC)cc2)C(=S)SC1(C)C (centres unmarked) | 26.3% |

| SMILES | hERG current change (%, negative = inhibition) at 10uM |
| --- | --- |
| CCCN1C(=O)/C(=c2\sc3nc(=O)c(Cc4ccc(C)cc4)nn3c2=O)c2ccccc21 | 21.2% |
| N=c1c2c(-c3ccccc3)c(-c3ccccc3)n(Cc3ccccc3)c2ncn1CCCn1ccnc1 | -71.2% |
| CCOC(=O)c1cc2c(=O)n3ccccc3nc2n(CCCOC)c1=NC(C)=O | -27.5% |
| Cc1nn(-c2ccccc2)c2nc(=O)n(-c3ccccc3)cc12 | -10.9% |
| CCN(CC)CCOc1ncnc2c1oc1ccccc12 | -39.1% |
| COc1cc(CN2CCN(C(=O)CC(C)C)CC2)c([N+](=O)[O-])cc1OC | 8.77% |
| O=C(CSc1nc2c(sc3ccccc32)c(=O)n1CCCN1CCOCC1)NC1CCCC1 | -64.7% |
| C=CCn1c2ccccc2c2nnc(SCc3ccc4nonc4c3)nc21 | 0.592% |
| COc1ccc(/C=C/C(=O)N/C(=C\c2ccco2)C(=O)NCCc2nc3ccccc3[nH]2)cc1 | -72.7% |
| Cc1cc2oc(=O)c(CC(=O)NCCCO)c(C)c2c2occ(C(C)(C)C)c12 | -9.35% |
| COc1ccc(CCN(C)Cc2ccncc2)cc1OC | -27.2% |
| CCOc1ccccc1/C=C/c1onc(C)c1S(=O)(=O)N1CCC(C(=O)N(CC)CC)CC1 | -3.33% |
| CCOC(=O)N1CCC(NC(=O)c2cc(C(=O)Nc3ccc(OCC)cc3)ccc2CO)CC1 | 9.27% |
| O=C(/C=C/c1ccc(Cl)cc1Cl)N1CCc2ccccc21 | -1.39% |
| COc1ccc2oc(C(=O)NCc3cc(OC)c(OC)cc3OC)c(C)c2c1 | 0.174% |
| O=[N+]([O-])c1cc(Cl)ccc1N1CCCC1 | 5.05% |
| N/C(=N\OC(=O)c1cccc(Br)c1)c1ccc([N+](=O)[O-])cc1 | 17.7% |
| Cc1cc(Nc2c(C)n(C)n(-c3ccccc3)c2=O)c2ccccc2n1 | -20.3% |
| C#Cc1ccc(C(=O)NCc2ccc(N3CCCC3=O)cc2)cc1 | 20.2% |
| COc1ccc(-c2nc3ccccc3c(=O)n2CCOc2cccc(C)c2C)cc1 | 15% |
| Cc1ccccc1NC(=O)CSc1nnc2ccc(-c3ccncc3)nn12 | -69.5% |
| COc1ccc(-c2noc(CCC(=O)NCC3CCN(Cc4cccc(C)c4)CC3)n2)cc1 | -60.3% |
| O=C(Cn1ncc2c([nH]c3ccccc32)c1=O)NCC1CCN(Cc2ccccc2F)CC1 | -44.2% |
